Experimental data published in PubChem BioAssay.
Values without a mark were called inactive. Activity calls are given as the source filed them. Cut-off read from the data, not from the text of the source: active = fold change permeability below about 0.7 or above about 1.3; inactive = in between.

Assay: compounds altering in vitro BBB leakiness – cell-based, FITC-avidin fluorescence, HTS, primary screen (AID 1963498); note: test concentration not given here
Conditions: brain endothelial barrier, actives lie on both sides

Row | Compound | fold change permeability
1 | Nc1ccncc1 | 0.9
2 | CCCN1CCC[C@@H]2Cc3nc(N)ncc3C[C@H]21 | 1.1
3 | CCCCCN(C)CCC(O)(P(=O)(O)O)P(=O)(O)O | 1.8 (active)
4 | N[C@@]1(C(=O)O)CC[C@@H](C(=O)O)C1 | 1
5 | CCCN1CCC[C@H](c2cccc(O)c2)C1 | 1
6 | CC(=O)OCC1=C(C(=O)[O-])N2C(=O)[C@@H](NC(=O)CCC[C@@H](N)C(=O)[O-])[C@H]2SC1.[Zn+2] | 1
7 | N#Cc1ccc(N2CCN(C(=O)COc3ccc4[nH]cc(CCN)c4c3)CC2)cc1 | 1
8 | CN1CCC(c2c[nH]c3ccc(O)cc23)CC1 | 1
9 | CCN1C[C@]2(COC)[C@H](O)C[C@H](OC)[C@]34C1[C@H]([C@H](OC)[C@H]23)[C@]1(OC(C)=O)[C@H]2[C@@H](OC(=O)c3ccccc3)[C@](O)(C[C@H]24)[C@@H](OC)[C@@H]1O | 1
10 | CCn1cc(C(=O)O)c(=O)c2ccc(C)nc21 | 0.9
11 | C[C@]12CCC3C(CC[C@H]4C[C@H](O)CC[C@]34C)C1CC[C@@H]2C(=O)CO (stereo partly specified) | 1.1
12 | CC(=O)NBr | 1
13 | C=C(C)[C@H]1Cc2c(ccc3c2O[C@@H]2COc4cc(OC)c(OC)cc4[C@@H]2C3=O)O1 | 1.7 (active)
14 | C[C@@H](N)Cc1cnc[nH]1 | 0.9
15 | NCCc1c[nH]c2ccc(C(N)=O)cc12 | 1
16 | NC(=O)CN1CCCC1=O | 1.2
17 | O=P1(N(CCCl)CCCl)NCCCO1 (stereo unspecified) | 1
18 | CC(N)c1cccc(Cl)c1Cl (stereo unspecified) | 1.1

Row | Compound | fold change permeability
19 | NCCc1ccc(S(=O)(=O)F)cc1 | 1
20 | Cc1ccc(S(=O)(=O)N[C@@H](CCCCN)C(=O)CCl)cc1 | 1.4 (active)
21 | O=C1C=CC(=O)C=C1 | 1
22 | Cc1cccc(C)c1NC(=O)CN1CCCC1=O | 1
23 | NCC(CP(=O)(O)O)c1ccc(Cl)cc1 (stereo unspecified) | 1
24 | COc1cc2c3c(c1OC)-c1ccccc1C[C@H]3N(C)CC2 | 1.9 (active)
25 | Cn1cnc(CCN)c1 | 0.9
26 | CCCN(CCC)CCc1ccc(O)c(O)c1 | 0.8
27 | CC(N)Cc1c[nH]c2ccc(O)cc12 (stereo unspecified) | 0.8
28 | NC(CP(=O)(O)O)C(=O)O (stereo unspecified) | 1
29 | CC1OC1P(=O)(O)O (stereo unspecified) | 1.1
30 | CC(C)(C)c1o[nH]c(=O)c1CC(N)C(=O)O (stereo unspecified) | 1.1
31 | COc1cc([C@@H]2c3cc4c(cc3[C@H](O)[C@H]3COC(=O)[C@H]23)OCO4)cc(OC)c1OC | 1.2
32 | O=[N+]([O-])c1ccc2nc(N3CCNCC3)ccc2c1 | 1
33 | NCCCP(=O)(O)O | 1.3 (active)
34 | CC(=O)[C@H]1CCC2C3CC[C@H]4C[C@H](O)CC[C@]4(C)C3CC[C@@]21C (stereo partly specified) | 0.9
35 | CNc1ccc2oc(C[C@H]3O[C@@]4(CC[C@H]3C)O[C@H]([C@H](C)C(=O)c3ccc[nH]3)[C@H](C)C[C@H]4C)nc2c1C(=O)O | 1.2
36 | c1ccc2c(c1)[I+]c1ccccc1-2 | 1.7 (active)
